# High-throughput results as filed in PubChem BioAssay.
# GBA activity: modulators of human glucocerebrosidase; purified enzyme, resorufin glucoside fluorescence (screen aimed at inhibitors), 20 min; AID 360; Potency, µM; actives 1.1% (n = 48,000); in the data active = potency below about 15 µM; inconclusive = mostly about 16 µM to 33 µM;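 note: potency is the fitted concentration of half-maximal effect; the screen sought inhibitors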
#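 Wild-type enzyme at 0.2 nM final in 50mM citric acid/KH2PO4, 10mM sodium taurocholate, 0.01% tween-20, pH 5.9, with resorufin beta-D-glucopyranoside at 30 uM final. Compounds titrated, 20 min at RT, red fluorescence read; AC50 from titration.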
# USP2a inhib: blocks human ubiquitin-specific protease USP2a; Potency, µM (highest dose often 38.3 µM), without a hit: at the highest dose activity change, negative = inhibition, hits mostly inhibitors; actives 0.1% (n = 60,000); USP2a enzymatic assay, qHTS inhibition; AID 927; note: potency is the fitted concentration of half-maximal effect; nearly all actives have a fitted effect of over 60% in size
# Target sequence (O75604 whole entry, looked up): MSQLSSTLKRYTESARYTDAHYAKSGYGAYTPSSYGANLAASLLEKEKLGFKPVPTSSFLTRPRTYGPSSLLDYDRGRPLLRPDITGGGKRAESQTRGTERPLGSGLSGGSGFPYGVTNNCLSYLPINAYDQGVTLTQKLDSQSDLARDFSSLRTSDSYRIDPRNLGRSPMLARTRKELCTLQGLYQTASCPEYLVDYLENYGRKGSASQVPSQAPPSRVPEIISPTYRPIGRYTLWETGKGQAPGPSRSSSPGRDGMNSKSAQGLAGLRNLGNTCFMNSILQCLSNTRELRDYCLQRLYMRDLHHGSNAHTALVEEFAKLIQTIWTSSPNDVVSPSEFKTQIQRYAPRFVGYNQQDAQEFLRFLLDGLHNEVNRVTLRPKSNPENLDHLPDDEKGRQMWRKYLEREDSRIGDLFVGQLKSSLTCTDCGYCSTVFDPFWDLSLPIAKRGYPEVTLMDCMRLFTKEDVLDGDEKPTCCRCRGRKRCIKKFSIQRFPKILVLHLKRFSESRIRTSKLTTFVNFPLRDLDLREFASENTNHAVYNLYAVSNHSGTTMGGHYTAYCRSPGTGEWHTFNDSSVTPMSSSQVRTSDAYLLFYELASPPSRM
#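 Coupled readout: USP2-cleaved Ub-PLA2 (20nM final) turns over NBD C6-HPC (20uM final), Ex 460nm/Em 535nm after 2.5 h, time-zero read flagging artifacts. Enzyme (20nM final, pH 8.0 Tris) given 30 min RT with compound first; NEM defines full inhibition.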
# Hsp90 Hop PPI: changes Hsp90-Hop TPR2A binding signal, up or down | AlphaScreen TPR2A-His6 binding biotin-Hsp90 C-terminal peptide | Potency, µM (series often up to 57 µM), for the others: at the highest dose activity change, negative = inhibition | actives 0.44% (n = 71,000); active = well fitted curve in either direction with a large enough effect; inconclusive = small, poorly fitted or top-dose-only effect, or another doubt; note: potency is the fitted concentration of half-maximal effect; % is set by controls: 0 for no effect and ±100 for the full control effect
# HBB splicing: hemoglobin beta splicing modulation | HBB splicing reporter cell assay, activation; EGFP reporter with mutant IVS2-654 intron; response scale: normalised to 500 nM splice-correcting PNA | Potency, µM (top dose mostly 46.1 µM), without a hit: at the highest dose activation, most hits filed as activators | actives 0.06% (n = 65,000) | AID 925; note: potency is the fitted concentration of half-maximal effect; 0% is about no effect
#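 HeLa cells stably expressing EGFP interrupted by mutant beta-globin intron 2 (IVS2-654), 500/well in 2% FCS. Treated with compound for 2 days at 37C. Splicing correction scored as total well GFP intensity (488 nm excitation, 500-520 nm emission); 500 nM antisense PNA served as control.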
# GFP derepression: derepresses silenced GFP locus in mouse C127i cells; mouse C127i GFP locus derepression, cytometry, 30 h; Potency, µM (top dose mostly 46.1 µM), for the others: top-dose GFP derepression (activation); actives 0.09% (n = 68,000); AID 597; note: % of control where 0% means no effect
#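 Locus derepression in mouse mammary C127i cells whose integrated CMV-GFP reporter is normally silent; GFP expression after 30 h compound treatment was quantified by counting fluorescent cells.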
# UbGFP stabilizer: ubiquitin-GFP accumulation via proteasome inhibition. Potency, µM (series often up to 45.9 µM), for inactives: top-dose activation (GFP accumulation), most hits filed as activators. Ubiquitin-GFP reporter cells, proteasome inhibition, GFP fluorescence; response scale: untreated = 0%, 10 µM MG-132 = 100%. 67,000 tested, under 10 active. AID 526; active = well fitted activation curve with a large enough effect, not every such curve was filed as active; inconclusive = small, poorly fitted or top-dose-only effect, or another doubt; inactive = no such curve, though single readings can be large or run the other way; note: potency is the fitted concentration of half-maximal effect
#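 GFP accumulation read-out: laser plate cytometry counting ubiquitin(G76V)-GFP-expressing U2OS cells after 4 hr compound exposure at 37 °C. Titrations spanned 46 uM to 2.9 nM; 0% = basal, 100% = 10 uM MG-132; concentration-response curves fitted.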
# Hsp90-TPR2A inh: confirmation and counter-screen of Hsp90 TPR2A co-chaperone interaction disrupters; shares compounds with Hsp90 Hop PPI; AlphaScreen TPR2A-His6 / biotin-Hsp90 peptide binding; activity, negative = inhibition, % at 40 µM or 46 µM, hits read low; actives 100% (n = 45);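 active = compound lowering the Hsp90 and TPR2A binding signal, whether or not the linker counterscreen also flagged it as an artifact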
# * marks the source's active call; other numbers are inactive results; ? = inconclusive; / = not tested or not shown; [ ] = another dose, or the depositor's remark. Sampled rows, rich in hits. Any-hit rate of the full collection: about 1.1%. Unless noted, calls come from the whole dose curve; as a rule, active = well fitted curve in the direction sought with a large enough effect; inconclusive = small, poorly fitted or top-dose-only effect, or another doubt; inactive = no such curve, though single readings can be large; an effect the other way counts as inactive or inconclusive.
SMILES,GBA activity,USP2a inhib,Hsp90 Hop PPI,HBB splicing,GFP derepression,UbGFP stabilizer,Hsp90-TPR2A inh
CCN(CC(=O)NCc1cccs1)c1ccc(S(=O)(=O)N2CCOCC2)cn1,>77,-4%,-1%,0%,-1%,-4%,/
CN1CCN(Cc2cc(COCc3ccccc3)c3cccnc3c2O)CC1,/,23%,1.6µM*,1%,6.3µM*,-8%,-100*[alpha-screen platform artifact]
Cc1ccc(S(=O)(=O)CCc2nnc(NC(=O)c3ccccn3)s2)cc1,>77,12%,6.3µM*,2%,0%,-2%,-100*[alpha-screen platform artifact]
OCc1ccnc2c(O)cccc12,>77,14%,3.2µM*,1%,-3%,0%,-100*[alpha-screen platform artifact]
CN(C)c1ncc2nc(-c3ccc(Cl)cc3)c(=O)n(C3CC3)c2n1,/,53%,24%,0%,?,25%,/
COCCn1c(=O)cnc2cnc(OCc3ccccc3)nc21,/,12%,-2%,0%,0%[9.22 µM],-2%,/
O=C(c1c(O)c2ccc(Cl)cc2[nH]c1=O)C1CC1,/,/,-5%,/,-1%,-3%,/
O=C(Nc1cccc(C(=O)N2CCOCC2)c1)c1ncn[nH]1,>77,-5%,25µM*,2%,0%,1%,-83*[alpha-screen platform artifact]
Nc1nc(N)nc(-c2ccccn2)n1,>77,-7%,7.9µM*,-2%[0.369 µM],2%,-5%,-99*[alpha-screen platform artifact]
Cc1cc2nc([C@H](C)C(=O)c3ccc(Cl)cc3)c(=O)[nH]c2cc1C,/,/,-2%[11 µM],2%[9.22 µM],14%[9.22 µM],-1%[9.17 µM],/
O=C(O)CSc1ccc([N+](=O)[O-])cc1[N+](=O)[O-],/,/,0%[11 µM],2%[9.22 µM],-2%[9.22 µM],0%[9.17 µM],/
C/C1=C/CC(C)(C)/C=C/C/C(C)=C/CC1,/,-1%,/,/,/,/,/
Nc1ccc(N=Nc2ccccc2)c(N)c1,/,/,?,0%,/,/,/
NNS(=O)(=O)c1cc(C(=O)O)cc(C(=O)O)c1,/,/,1%[11 µM],3%[9.22 µM],2%[9.22 µM],-11%[9.17 µM],/
O=C(CN1CC(=O)Oc2ccccc21)OCC(=O)c1ccccc1,>77,?,3.2µM*,/,0%,-7%,-100*[alpha-screen platform artifact]
O=C(CSc1cccc2cccnc12)N1CCCC1,>77,8%,10µM*,-2%,0.63µM*,1%,-99*[alpha-screen platform artifact]
Cc1ccc(S(=O)(=O)NC(=O)c2cc(C)n(CCCn3ccnc3)c2C)cc1,?,-3%,4µM*,1%,2%,3%,-100*[alpha-screen platform artifact]
Cc1cc(C)n(-c2nnc(C)c(=O)[nH]2)n1,/,-3%[7.66 µM],1.6µM*,1%[0.0738 µM],-3%,-14%[9.17 µM],-100*[alpha-screen platform artifact]
NCC[C@H](N)C(=O)O,/,/,-1%[11 µM],1%[9.22 µM],3%[9.22 µM],9%[9.17 µM],/
O=C(NCCCn1ccnc1)Nc1ccc(Cl)c(Cl)c1,?,/,7.9µM*,0%[57.5 µM],-2%,2%,-98*[alpha-screen platform artifact]
